Most compounds without a hit are left out; they make up all but 18% or so of the library.
DT40 TDP1 no CPT = qHTS for Inhibitors of human tyrosyl-DNA phosphodiesterase 1 (TDP1): qHTS in cells in absence of CPT; DT40 Tdp1-/- hTDP1 cells, no CPT, ATP luminescence, 48 h; Potency, µM (series often up to 46.2 µM), for inactives: at the top dose activity change, negative = growth inhibition, most hits filed as inhibitors; hit rate 15% among 420,000; also: potency is read from the fitted curve at half-maximal effect; % is scaled to controls: 0 for no effect and ±100 for the full control effect; nearly all actives have a fitted effect of over 55% in size
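A cellular qHTS used chicken DT40 cells lacking endogenous Tdp1 but carrying stably transfected human TDP1. Compounds were applied without camptothecin, and cell growth kinetics were judged by ATP-dependent luminescence after ≥48 hr.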
IL-1B inflam inh = inhibitors of inflammasome signaling (IL-1 beta secretion) | THP-1 LPS/ATP IL-1B secretion, AlphaLISA, 16 h; hits give low values | activity change, % at 57.5 µM | hit rate 4.7% among 360,000 | AID 743279; in the data active = activity change below about -50%; inconclusive = mostly about -30% to -49%; also: % is scaled to controls: 0 for no effect and ±100 for the full control effect
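THP-1 cells pretreated 1 hr with compounds (up to 57.5 uM final), then stimulated with LPS (250 ng/mL final) plus ATP (1.25 mM final); secreted IL-1B measured by AlphaLISA after 16 hr, decreased signal indicating inhibition.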
TDP1 block = blocks human tyrosyl-DNA phosphodiesterase 1. recombinant TDP1, AlphaScreen DNA substrate cleavage. Potency, µM (highest dose often 130 µM), inactives show top-dose activity change, negative = inhibition, actives largely listed as inhibitors. Q9NUW8. hit rate 0.28% among 350,000; also: potency is read from the fitted curve at half-maximal effect; % is scaled to controls: 0 for no effect and ±100 for the full control effect; nearly all actives have a fitted effect of over 40% in size
Target sequence (Q9NUW8 whole entry, looked up): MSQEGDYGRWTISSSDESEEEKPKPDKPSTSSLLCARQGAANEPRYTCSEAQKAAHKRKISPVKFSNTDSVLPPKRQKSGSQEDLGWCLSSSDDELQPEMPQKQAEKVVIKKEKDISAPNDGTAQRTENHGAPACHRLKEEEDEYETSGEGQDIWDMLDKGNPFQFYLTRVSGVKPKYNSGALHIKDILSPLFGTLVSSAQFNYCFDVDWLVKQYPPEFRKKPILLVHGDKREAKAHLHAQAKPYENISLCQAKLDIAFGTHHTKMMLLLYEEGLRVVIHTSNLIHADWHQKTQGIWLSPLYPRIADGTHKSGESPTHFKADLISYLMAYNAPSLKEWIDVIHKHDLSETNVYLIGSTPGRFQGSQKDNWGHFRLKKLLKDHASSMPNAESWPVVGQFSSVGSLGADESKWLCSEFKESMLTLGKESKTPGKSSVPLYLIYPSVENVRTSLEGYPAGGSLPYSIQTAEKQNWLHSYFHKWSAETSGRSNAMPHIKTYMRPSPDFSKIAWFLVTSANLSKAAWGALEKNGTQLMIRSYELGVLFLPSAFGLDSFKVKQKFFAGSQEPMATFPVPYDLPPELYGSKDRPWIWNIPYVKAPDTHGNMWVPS
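Here, a 5' biotin and 3' phosphotyrosine-FITC DNA oligonucleotide reports Tdp1 activity: intact substrate bridges AlphaScreen beads, while cleavage leaves a 3' phosphate and drops signal. All incubations at room temperature.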
TGFb inhibitor = TGF-b pathway inhibition | hit rate 1.2% among 410,000 | HepG2 CAGA-GFP TGF-b/SMAD3 reporter, GFP fluorescence, 18 h; TGF-beta stimulated, 500 pg/mL final | Potency, µM (doses to about 46.1 µM), for inactives: top-dose activity, negative = inhibition, hits mostly inhibitors | AID 588855; also: potency is read from the fitted curve at half-maximal effect; % is scaled to controls: 0 for no effect and ±100 for the full control effect; nearly all actives have a fitted effect of over 65% in size
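HEPG2 CAGA-GFP reporter cells (1000/well, DMEM with 1% FBS) received compounds, then recombinant TGF-beta at 500 pg/mL final for 18 hours at 37 degrees C. Per-cell GFP summed per well was normalised to unstimulated and stimulated DMSO controls before curve fitting.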
HepG2 tox = kills HepG2 cells in TGF-b inhibitor counter-screen | Potency, µM (highest dose often 46.1 µM), for the others: at the highest dose activity change, negative = cytotoxicity, hits mostly cytotoxic | HepG2 CAGA-GFP viability, ATP luminescence, 18 h | hit rate 0.76% among 410,000; also: potency is read from the fitted curve at half-maximal effect
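HepG2 CAGA-GFP cells (1000/well, DMEM with 1% FBS) received compound, then TGF-beta at 500 pg/mL final, and were incubated 18 hours at 37 degrees C. Viability was read by CellTiter-Glo luminescence. Media-only wells were set as complete cell-killing and DMSO as no toxicity.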
DT40 TDP1 CPT = DT40-hTDP1 cell growth loss with CPT | chicken DT40 Tdp1-/-;hTDP1 cells + 20 nM CPT, ATP luminescence, 48 h | Potency, µM (top dose mostly 46.2 µM), without a hit: top-dose activity change, negative = growth inhibition, hits mostly inhibitors | hit rate 12% among 420,000 | AID 686979; also: potency is read from the fitted curve at half-maximal effect; % is scaled to controls: 0 for no effect and ±100 for the full control effect; nearly all actives have a fitted effect of over 55% in size
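Cell growth measured by CellTiter-Glo luminescence after a minimum 48 h, 37 C compound exposure with 20 nM CPT in Tdp1-knockout DT40 cells stably expressing hTDP1, seeded 400/well; qHTS titration format.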
* hit, by the source's call; ? = inconclusive; nt = no result given; ! = not active in a repeat; [ ] = dose if it differs, or a comment. Unless noted, calls follow the shape of the dose curve; as a rule, active = well fitted curve in the direction sought with a large enough effect; inconclusive = small, poorly fitted or top-dose-only effect, or another doubt; inactive = no such curve, though single readings can be large; an effect the other way counts as inactive or inconclusive.

SMILES | DT40 TDP1 no CPT | IL-1B inflam inh | TDP1 block | TGFb inhibitor | HepG2 tox | DT40 TDP1 CPT
Cc1cccc(N2CCN(CCNC(=O)C3COc4ccccc4C3)CC2)c1C (stereo not given) | 23µM* | nt | 8% | ? | -13% | ?
COc1ccc(-c2csc(Nc3ncccc3C)n2)cc1OC | ? | ? | 7% | -25% | -6% | ?
Cc1ccc(-c2nnc(-c3cccc4ccccc34)o2)cc1 | 21µM* | -3 | nt | 2% | -22% | 16µM*
COc1ccc(NCC(=O)N/N=C(\C)c2cc3ccccc3o2)cc1 | ? | -55* | 6% | ? | 0% | ?
COc1cc(OC)c2c(C)cc(=O)oc2c1C(CCN1CCOCC1)c1ccc(N(C)C)cc1 (stereo not given) | 16µM* | 0 | nt | -5% | -29% | 5.2µM*
CCn1c(CNC(=O)c2ccccc2OC)nnc1SCC(=O)c1ccc(F)cc1 | 7% | 15 | 7% | -2% | 4% | 5%
COC(=O)c1ccc(/C=C/c2ccc3cccc(OC(C)=O)c3n2)cc1 | 21µM* | 13 | 3% | ? | -35% | 18µM*
CCN(C(=O)COc1ccc2ccc(=O)oc2c1)C1CCCCC1 | -21% | 16 | -3% | -19% | -9% | -10%
CCOc1ccc(NC(=O)c2cc3c(=O)n(C)c4ccccc4c3n2C)cc1 | 16µM* | 10 | -2% | 21% | 8% | 8.2µM*
CCCCn1nc(NC(=O)c2cccc(Cl)c2)c2cc3ccccc3nc21 | ? | nt | -1% | 14% | 3% | ?
NCCCN(Cc1ccc(Cl)c(Cl)c1)c1ccc(Br)cn1 | 5µM* | nt | nt | nt | nt | 3.5µM*
COc1cc(/C=N/n2cnnc2)ccc1Oc1nc(Cl)ncc1F | ? | -18 | 8% | 0% | -21% | 16µM*
CCCCn1nnc(NC(=S)NC(=O)c2ccc(-c3cccc(Cl)c3Cl)o2)n1 | 23µM* | 10 | 8% | -3% | -3% | 10µM*
CCOC(=O)C1(C)CCCN(C(=O)c2ccc(C)c(F)c2)C1 (stereo not given) | -29% | 52 | nt | -19% | -4% | 2%
COC(=O)NC(CC(C)=O)c1cccs1 (stereo not given) | nt | nt | 1%[21 µM] | nt | nt | nt
COc1ccc(-c2csc3nc(-c4cccnc4)nc(N4CCC(C(N)=O)CC4)c23)cc1OC | ? | -15 | 7% | 3% | -18% | ?
Cc1cc(C)cc(N(CC(=O)Nc2cccc(C)n2)S(=O)(=O)c2c(C)noc2C)c1 | 13µM* | -28 | -3% | ? | -11% | 21µM*
Fc1ccccc1/C=N/NC(=S)Nc1ccc(Cl)cc1Cl | 1.8µM* | 43 | 5% | -4% | -27% | 2.3µM*
Cc1nccn1-c1ccc(C=O)cc1 | -28% | 0 | 2% | -3% | 2% | -3%
COc1ccc2nc(SCC(=O)Nc3nccs3)[nH]c2c1 | ? | 0 | -1% | -1% | -4% | -16%
COc1ccc(N2CCC(CNC(=S)Nc3cccc(OC)c3)C2)cc1 (stereo not given) | nt | nt | 9% | nt | nt | nt
O=C(NCC1CCCO1)c1sc2cc(Cl)ccc2c1Cl (stereo not given) | -18% | 0 | 3% | ? | -50% | 24%
CCOc1ccccc1Nc1nnc(SCC(=O)NC2CC2)s1 | -1% | -12 | 1% | -1% | -15% | 4%
CCOc1ccc(NC(=O)c2ccc(NC(=O)CCS(=O)(=O)c3cccs3)cc2)cc1 | -2% | nt | -1% | 11% | 4% | 2%
Cc1ccc(-c2nn(-c3ccccc3)c3c2cnc2ccccc23)cc1C | -2% | nt | 7% | -5% | 4% | -14%
SMILES | DT40 TDP1 no CPT | IL-1B inflam inh | TDP1 block | TGFb inhibitor | HepG2 tox | DT40 TDP1 CPT
COc1cccc2c(=O)cc(C)n(CC(=O)Nc3ccccc3C)c12 | 15µM* | 4 | 4% | -14% | -8% | ?
Cc1cccc(C)c1NC(=O)CN1CCN(C(=O)c2cc(C3CC3)nn2-c2ccccc2)CC1 | ? | -14 | nt | -5% | -33% | -25%
Cc1sc(NC(=O)C(C)C)c(C(=O)Nc2ccccc2)c1C | 15µM* | 15 | 1% | -7% | -4% | ?
COc1ccccc1C(CNc1ccc(S(=O)(=O)N2CCCC2)cc1[N+](=O)[O-])N(C)C (stereo not given) | ? | ? | 8%[56.1 µM] | -17% | -74% | 13µM*
CCCCN(CCCNC(=O)c1cc(Nc2ccc(OC)c(OC)c2)nc2ccccc12)Cc1ccccc1 | 21µM* | nt | 2% | ? | -88% | 16µM*
CCn1c(SCC(=O)Nc2ccc(NC(=O)c3ccco3)cc2)nnc1-c1cccs1 | -11% | -16 | nt | -8% | 4% | -26%
Cc1ccc(Cn2c(C(C)NC(=O)c3ccccc3)nc3ccccc32)cc1 (stereo not given) | 6.5µM* | nt | 5% | -5% | -2% | ?
CC[n+]1c(/C=C/c2ccc(N(C)C)cc2)ccc2ccccc21 | 0.15µM* | -99* | 3% | 3.5µM* | -60% | 0.16µM*
C=CCn1c(SC(C)C(=O)NC2CC2)nnc1-c1ccoc1C (stereo not given) | -10% | 12 | nt | -14% | 0% | 0%
COc1ccc(CCNC(=O)c2cc(-c3ccc(C)c(C)c3O)n[nH]2)cc1OC | 16µM* | ? | -7% | 9% | -19% | 21µM*
COc1ccc(-c2cnnc(N/N=C/c3ccc(O)c(O)c3)n2)cc1 | 9.2µM* | -5 | 2% | -20% | -31% | 7.3µM*
COCCNC(=O)C1(C)CCN(C(=O)COc2ccc(Cl)cc2Cl)C1 (stereo not given) | -18% | 25 | nt | 7% | -1% | -14%
CCOC(=O)c1cn(-c2c(C)n(C)n(-c3ccccc3)c2=O)c2c(F)c(F)c(F)cc2c1=O | 9% | -7 | nt | 8% | 5% | 7%
O=C(CNC(=O)c1ccccc1)N[C@H](C(=O)Nc1cc(C(F)(F)F)ccc1Cl)c1ccccc1 | nt | nt | 1% | nt | nt | nt
Cc1ccc(N=CC=C2OC(C)(C)C(C)(C)O2)c(C)c1 | ? | -16 | 8% | -1% | -38% | 1%

Source: PubChem (National Center for Advancing Translational Sciences (NCATS))
